Source: PubChem BioAssay (EPA / NIEHS)
Results filed as inconclusive are left out. Calls of active or inactive are those of the source. Rule for the calls: active = hit-call score of the fitted dose curve at least 0.9, where 1 is the maximum; inconclusive = response in the unintended direction; inactive = score below 0.9.

Assays:
[1] = target: human Matrix Metalloproteinase-9 (MMP9), MMP9 (gene 4318) (UniProt P14780); assay: NVS_ENZ_hMMP9: NovaScreen (NVS) Enzymatic Assay for human Matrix Metalloproteinase-9 (MMP9) (AID 2283190);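 note: cell-free recombinant MMP9 protease activity read by fluorescent substrate signal; active means inhibition seen as loss of fluorescence signal versus DMSO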
Procedure, shortened: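 Screening concentration 25 uM, duplicate wells, then dose series for confirmation. Cell-free enzymatic reaction measured by fluorescence intensity 1 h post-dosing; decreased signal versus DMSO taken as activity.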

[2] = target: human Ephrin type-A Receptor 1 (EphA1), EPHA1 (gene 2041) (UniProt P21709); assay: NVS_ENZ_hEphA1: NovaScreen (NVS) Enzymatic Assay for human Ephrin type-A Receptor 1 (EphA1) (AID 2283158);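 note: activity is signal loss versus DMSO meaning EphA1 kinase inhibition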
Procedure, shortened: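 Recombinant kinase, fluorescent substrate, mobility-shift separation, fluorescence read at 1 h. Single-point duplicates at 25 uM; hits (e.g., ≥30% inhibition) run singleton concentration-response, max 50 uM. DMSO = negative control/baseline.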

[3] = target: human Dual Specificity Protein Phosphatase 3 (DUSP3), DUSP3 (gene 1845) (UniProt P51452); assay: NVS_ENZ_hDUSP3: NovaScreen (NVS) Enzymatic Assay for human Dual Specificity Protein Phosphatase 3 (DUSP3) (AID 2283152);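 note: phosphatase activity of recombinant human DUSP3 on a fluorogenic substrate without cells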
Procedure, shortened: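 Cell-free fluorescence-intensity enzyme activity assay with recombinant protein and substrate; loss of signal fitted relative to DMSO baseline. Primary screen in duplicate at 25 uM, actives then run in concentration series; measured 0 h after dosing.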

[4] = target: human Esterase Plasma (ES), BCHE (gene 590) (UniProt P06276); assay: NVS_ENZ_hES: NovaScreen (NVS) Enzymatic Assay for human Esterase Plasma (ES) (AID 2283157)
Procedure, shortened: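 Human plasma-derived enzyme, cell-free, colorimetric readout at 0.25 h. Primary screen 25 uM in duplicate; hits (e.g. ≥30% inhibition) rerun singleton up to 50 uM. DMSO = negative control/baseline.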

human Matrix Metalloproteinase-9 (MMP9), MMP9 (gene 4318), sequence (P14780 whole entry, looked up): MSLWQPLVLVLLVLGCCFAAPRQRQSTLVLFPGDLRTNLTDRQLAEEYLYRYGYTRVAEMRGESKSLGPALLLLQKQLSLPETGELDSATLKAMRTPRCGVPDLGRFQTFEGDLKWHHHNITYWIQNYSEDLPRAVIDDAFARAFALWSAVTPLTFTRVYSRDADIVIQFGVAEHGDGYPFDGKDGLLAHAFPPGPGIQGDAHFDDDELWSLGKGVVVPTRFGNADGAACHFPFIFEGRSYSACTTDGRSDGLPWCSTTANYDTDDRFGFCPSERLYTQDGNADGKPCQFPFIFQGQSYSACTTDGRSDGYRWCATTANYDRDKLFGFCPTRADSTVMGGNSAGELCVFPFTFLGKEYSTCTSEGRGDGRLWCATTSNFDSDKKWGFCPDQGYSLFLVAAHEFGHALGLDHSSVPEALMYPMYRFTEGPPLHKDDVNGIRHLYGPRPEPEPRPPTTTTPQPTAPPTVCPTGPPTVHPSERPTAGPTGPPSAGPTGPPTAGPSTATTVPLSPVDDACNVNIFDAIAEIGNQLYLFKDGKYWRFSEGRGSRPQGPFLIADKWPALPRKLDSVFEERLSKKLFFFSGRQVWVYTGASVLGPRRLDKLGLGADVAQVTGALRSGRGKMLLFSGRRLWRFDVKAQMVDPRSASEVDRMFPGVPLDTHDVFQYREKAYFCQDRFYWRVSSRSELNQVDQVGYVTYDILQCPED
human Ephrin type-A Receptor 1 (EphA1), EPHA1 (gene 2041), sequence (P21709 whole entry, looked up): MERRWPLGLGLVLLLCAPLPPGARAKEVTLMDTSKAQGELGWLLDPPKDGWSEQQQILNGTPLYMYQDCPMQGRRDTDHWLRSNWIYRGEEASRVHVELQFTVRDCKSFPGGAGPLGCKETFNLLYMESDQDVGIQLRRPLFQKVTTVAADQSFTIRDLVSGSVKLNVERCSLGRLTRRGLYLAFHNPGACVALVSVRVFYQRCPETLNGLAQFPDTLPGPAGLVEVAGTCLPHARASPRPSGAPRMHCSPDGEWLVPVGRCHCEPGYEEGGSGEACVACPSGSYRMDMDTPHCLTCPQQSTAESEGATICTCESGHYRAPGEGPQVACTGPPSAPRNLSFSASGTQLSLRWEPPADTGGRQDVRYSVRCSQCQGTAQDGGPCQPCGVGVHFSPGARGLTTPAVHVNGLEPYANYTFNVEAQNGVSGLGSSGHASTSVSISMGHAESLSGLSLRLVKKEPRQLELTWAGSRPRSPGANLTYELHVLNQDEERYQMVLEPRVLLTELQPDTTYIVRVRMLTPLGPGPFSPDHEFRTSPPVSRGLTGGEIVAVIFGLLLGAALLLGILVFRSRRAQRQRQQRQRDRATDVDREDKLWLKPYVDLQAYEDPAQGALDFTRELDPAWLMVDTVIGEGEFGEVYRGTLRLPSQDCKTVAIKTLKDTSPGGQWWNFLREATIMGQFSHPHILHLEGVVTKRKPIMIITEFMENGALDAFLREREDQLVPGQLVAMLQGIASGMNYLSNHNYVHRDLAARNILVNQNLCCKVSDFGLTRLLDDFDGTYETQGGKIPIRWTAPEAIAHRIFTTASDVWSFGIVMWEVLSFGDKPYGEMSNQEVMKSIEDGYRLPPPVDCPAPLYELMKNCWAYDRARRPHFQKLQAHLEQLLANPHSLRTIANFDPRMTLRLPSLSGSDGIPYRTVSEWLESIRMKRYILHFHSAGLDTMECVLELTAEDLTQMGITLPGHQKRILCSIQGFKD
human Dual Specificity Protein Phosphatase 3 (DUSP3), DUSP3 (gene 1845), sequence (P51452 whole entry, looked up): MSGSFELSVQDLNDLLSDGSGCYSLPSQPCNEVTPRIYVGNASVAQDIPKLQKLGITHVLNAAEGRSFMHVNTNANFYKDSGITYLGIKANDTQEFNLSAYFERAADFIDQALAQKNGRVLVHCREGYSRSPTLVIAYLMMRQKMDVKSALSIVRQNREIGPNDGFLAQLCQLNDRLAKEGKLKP
human Esterase Plasma (ES), BCHE (gene 590), sequence (P06276 whole entry, looked up): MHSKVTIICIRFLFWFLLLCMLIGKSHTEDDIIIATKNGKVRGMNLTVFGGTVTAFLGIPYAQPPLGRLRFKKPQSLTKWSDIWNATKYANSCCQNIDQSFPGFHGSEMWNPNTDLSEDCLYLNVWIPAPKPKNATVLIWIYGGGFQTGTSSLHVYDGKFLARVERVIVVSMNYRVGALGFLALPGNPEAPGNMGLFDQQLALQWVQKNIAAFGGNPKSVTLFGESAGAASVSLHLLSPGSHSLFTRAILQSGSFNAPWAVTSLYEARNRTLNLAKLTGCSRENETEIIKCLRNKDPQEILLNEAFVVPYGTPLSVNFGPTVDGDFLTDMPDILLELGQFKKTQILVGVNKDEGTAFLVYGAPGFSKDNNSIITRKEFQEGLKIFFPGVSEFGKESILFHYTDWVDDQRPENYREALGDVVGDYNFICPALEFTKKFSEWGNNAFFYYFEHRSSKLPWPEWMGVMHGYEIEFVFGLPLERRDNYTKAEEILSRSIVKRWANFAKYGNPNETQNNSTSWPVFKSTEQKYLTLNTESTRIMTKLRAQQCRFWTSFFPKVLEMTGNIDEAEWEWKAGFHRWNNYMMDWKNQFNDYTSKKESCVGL

C=CC(=O)OCC(CO)(COC(=O)C=C)COC(=O)C=C
AC50 [1]: 10.5 µM (active)

N#CCCNCCC#N
AC50 [2]: 21.8 µM (active)

CCOC(=O)C(=O)OCC
outcome [2]: inactive | AC50 [1]: 4.5 µM (active)

CCC(CC)CO
outcome [2]: inactive

COC(=O)c1ccc(C(=O)OC)cc1
outcome [1]: inactive

C=C(C)C(=O)OCCC[Si](OC)(OC)OC
AC50 [2]: 25 µM (active)

O=C1OC2(c3ccc(O)cc3Oc3cc(O)ccc32)c2ccccc21
AC50 [3]: 23.6 µM (active) | outcome [4]: inactive

c1ccc(Sc2ccccc2)cc1
outcome [2]: inactive

CCCCCCCCOC(C)=O
AC50 [3]: 25 µM (active)

CC(=O)C1C(=O)C=C(C)OC1=O (configuration not stated)
AC50 [2]: 39.1 µM (active)
